# Reference: PubChem BioAssay
# The source made the active and inactive calls.
# Experiments:
# [1] = system: PRMT1 (protein arginine N-methyltransferase 1); test: PRMT1 binders on small-molecule microarrays, primary screen, biochemical, small-molecule microarray, 635 nm fluorescence (AID 1088); settings: small-molecule microarray binding, higher = more signal;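 note: binding of Prmt1 protein to compounds spotted on small-molecule microarray slides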
# [2] = yeast growth modulation, basal conditions, primary screen, YJM789 clinical isolate, OD600, 24 h (AID 1089);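 note: growth of clinical yeast isolate S. cerevisiae YJM 789 seeded 1000 cells per well; test concentration not given here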; settings: S. cerevisiae YJM789 growth, higher = more signal, called active from +8 up or from −8 down
# [3] = fission yeast growth modulation, primary screen, strain 972, OD600, 24 h, no modulator (AID 1090);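 note: basal condition with compound alone and no growth modifier present; test concentration not given here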; settings: S. pombe 972 growth, higher = more signal, called active from +8 up or from −8 down
# [4] = S. cerevisiae growth modulation with rapamycin, primary screen, strain BY4716, OD600, 96 h (AID 1091); settings: higher = more signal, called active from +8 up or from −8 down; note: test concentration not given here
# [5] = biological target: Torsin-1A-interacting protein 2 (Homo sapiens) (UniProt Q8NFQ8); test: LULL1 binders on small-molecule microarray, primary screen, cell lysate, human LULL1 lysate, 635/667 nm fluorescence (AID 1092); settings: hLULL1 lysate binding, 635 nm fluorescence, higher = more signal;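 note: probe is lysate of COS7 cells overexpressing human LULL1; score merges per-feature 667 nm fluorescence with signal-to-noise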
# [6] = E. coli growth modulation, two-sided OD650, primary screen, E. coli filamentation project, strain DRC41, 24 h (AID 1093); settings: OD650, 24 h, higher = more signal, called active from +8 up or from −8 down;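 note: MC1000 strain lacking acrAB efflux and sulA so SOS filamentation is blocked; test concentration not given here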
# [7] = small-molecule microarray binders of probe aLefty2, primary screen, biochemical, biotinylated probe, 635/667 nm fluorescence (AID 1094); settings: higher = more signal;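 note: score merges spot fluorescence near 667 nm with spot signal-to-noise ratio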
# [8] = system: Noggin (protein binding on small-molecule microarray); test: Noggin binders on small-molecule microarray, primary screen, biochemical, 635/667 nm fluorescence (AID 1095); settings: 635 nm fluorescence, higher = more signal;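 note: score merges 667 nm feature fluorescence with signal to noise over triplicate slides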
# [9] = biological target: Neurogenic locus notch homolog protein 3 (Homo sapiens) (UniProt Q9UM47); test: NOTCH3 binders on small-molecule microarray, primary screen, biochemical, 635/667 nm fluorescence (AID 1096); settings: NOTCH3 binding, 635 nm fluorescence, higher = more signal
# [10] = small-molecule microarray binders of probe aEGFR, primary screen, biochemical, biotinylated probe, 635/667 nm fluorescence (AID 1097); settings: higher = more signal;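 note: probe is a biotinylated anti-EGFR antibody binding compounds printed on slides; score combines fluorescence near 667 nm and signal to noise of each spot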
# [11] = system: Plasmodium falciparum Sir2 (PF13_0152, Sir2A); test: pfSir2 binders on small-molecule microarrays, primary screen, biochemical, small-molecule microarray, 635 nm fluorescence (AID 1098); settings: small-molecule microarray binding, fluorescence 635 nm; higher = more signal;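 note: score merges spot fluorescence intensity with its signal-to-noise ratio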
# [12] = small-molecule microarray binders of probe aDKK1, primary screen, biochemical, biotinylated probe, 635/667 nm fluorescence (AID 1099); settings: higher = more signal;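 note: score merges 667nm spot fluorescence with signal to noise across triplicate slides; reference of the scale not given here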
# [13] = small-molecule microarray binders of probe aCHRDL2, primary screen, biochemical, biotinylated probe, 635/667 nm fluorescence (AID 1100); settings: higher = more signal
# [14] = splicing luciferase reporter signal modulators, primary screen, spliceosome inhibition project, cell-based, HEK293, splice +/- reporter (AID 1101); settings: luminescence, 24 h, higher = more signal, called active from +8 up or from −8 down;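 note: HEK293 cells carrying a splicing-competent luciferase reporter gene; test concentration not given here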
# [15] = biological target: Fibroblast growth factor 10 (Homo sapiens) (UniProt O15520); test: FGF10 binders on small-molecule microarrays, primary screen, biochemical, small-molecule microarray, 635 nm fluorescence (AID 1102); settings: FGF10 binding, fluorescence 635 nm, higher = more signal
# [16] = system: glycogen synthase kinase-3 (GSK3A per assay name; protocol says GSK3B); test: GSK3 binders on small-molecule microarrays, primary screen, biochemical, small-molecule microarray, 635 nm fluorescence, GSK3A (AID 1103); settings: small-molecule microarray binding, fluorescence 635 nm; higher = more signal; note: the record names both GSK3A and GSK3B
# [17] = biological target: Epidermal growth factor receptor (Homo sapiens) (UniProt P00533); test: EGFR binders on small-molecule microarrays, primary screen, biochemical, small-molecule microarray, 635 nm fluorescence (AID 1104); settings: EGFR binding, higher = more signal;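 note: score merges 667 nm emission intensity with spot signal to noise over triplicate slides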
# [18] = biological target: Follistatin-related protein 3 (Homo sapiens) (UniProt O95633); test: FSTL3 binders on small-molecule microarrays, primary screen, biochemical, small-molecule microarray, 635 nm fluorescence (AID 1105); settings: FSTL3 binding, higher = more signal;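 note: score merges emission near 667 nm and signal to noise per printed spot across three slides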
# [19] = biological target: Dickkopf-related protein 1 (Homo sapiens) (UniProt O94907); test: DKK1 binders on small-molecule microarrays, primary screen, biochemical, small-molecule microarray, 635 nm fluorescence scan (AID 1106); settings: DKK1 binding, higher = more signal;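 note: score merges emission near 667 nm with signal to noise over three replicate slides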
# [20] = system: Inhibin beta A chain (activin A); test: INHBA (activin A) binders on microarrays, primary screen, biochemical, small-molecule microarray, 635 nm fluorescence scan (AID 1107); settings: small-molecule microarray binding, higher = more signal;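 note: mouse activin A protein probed at 4.33 µg/mL on printed slides; score merges bound-protein fluorescence near 667 nm with spot signal-to-noise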
# Chain of Fibroblast growth factor 10 (Homo sapiens) (O15520 whole entry, looked up): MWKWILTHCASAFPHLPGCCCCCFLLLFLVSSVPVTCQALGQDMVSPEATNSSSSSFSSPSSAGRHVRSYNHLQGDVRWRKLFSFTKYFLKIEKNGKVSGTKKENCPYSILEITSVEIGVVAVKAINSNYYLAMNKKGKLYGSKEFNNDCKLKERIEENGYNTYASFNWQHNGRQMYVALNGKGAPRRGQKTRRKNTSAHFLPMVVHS
# Chain of Follistatin-related protein 3 (Homo sapiens) (O95633 whole entry, looked up): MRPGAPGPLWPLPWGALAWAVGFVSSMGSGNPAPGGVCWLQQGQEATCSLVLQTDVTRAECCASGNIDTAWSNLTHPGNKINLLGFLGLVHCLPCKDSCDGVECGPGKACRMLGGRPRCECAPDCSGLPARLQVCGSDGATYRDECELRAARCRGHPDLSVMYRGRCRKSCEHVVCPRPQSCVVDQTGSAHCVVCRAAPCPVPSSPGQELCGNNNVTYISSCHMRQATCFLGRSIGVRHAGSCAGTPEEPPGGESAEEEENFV
# Chain of Neurogenic locus notch homolog protein 3 (Homo sapiens) (Q9UM47 whole entry, looked up): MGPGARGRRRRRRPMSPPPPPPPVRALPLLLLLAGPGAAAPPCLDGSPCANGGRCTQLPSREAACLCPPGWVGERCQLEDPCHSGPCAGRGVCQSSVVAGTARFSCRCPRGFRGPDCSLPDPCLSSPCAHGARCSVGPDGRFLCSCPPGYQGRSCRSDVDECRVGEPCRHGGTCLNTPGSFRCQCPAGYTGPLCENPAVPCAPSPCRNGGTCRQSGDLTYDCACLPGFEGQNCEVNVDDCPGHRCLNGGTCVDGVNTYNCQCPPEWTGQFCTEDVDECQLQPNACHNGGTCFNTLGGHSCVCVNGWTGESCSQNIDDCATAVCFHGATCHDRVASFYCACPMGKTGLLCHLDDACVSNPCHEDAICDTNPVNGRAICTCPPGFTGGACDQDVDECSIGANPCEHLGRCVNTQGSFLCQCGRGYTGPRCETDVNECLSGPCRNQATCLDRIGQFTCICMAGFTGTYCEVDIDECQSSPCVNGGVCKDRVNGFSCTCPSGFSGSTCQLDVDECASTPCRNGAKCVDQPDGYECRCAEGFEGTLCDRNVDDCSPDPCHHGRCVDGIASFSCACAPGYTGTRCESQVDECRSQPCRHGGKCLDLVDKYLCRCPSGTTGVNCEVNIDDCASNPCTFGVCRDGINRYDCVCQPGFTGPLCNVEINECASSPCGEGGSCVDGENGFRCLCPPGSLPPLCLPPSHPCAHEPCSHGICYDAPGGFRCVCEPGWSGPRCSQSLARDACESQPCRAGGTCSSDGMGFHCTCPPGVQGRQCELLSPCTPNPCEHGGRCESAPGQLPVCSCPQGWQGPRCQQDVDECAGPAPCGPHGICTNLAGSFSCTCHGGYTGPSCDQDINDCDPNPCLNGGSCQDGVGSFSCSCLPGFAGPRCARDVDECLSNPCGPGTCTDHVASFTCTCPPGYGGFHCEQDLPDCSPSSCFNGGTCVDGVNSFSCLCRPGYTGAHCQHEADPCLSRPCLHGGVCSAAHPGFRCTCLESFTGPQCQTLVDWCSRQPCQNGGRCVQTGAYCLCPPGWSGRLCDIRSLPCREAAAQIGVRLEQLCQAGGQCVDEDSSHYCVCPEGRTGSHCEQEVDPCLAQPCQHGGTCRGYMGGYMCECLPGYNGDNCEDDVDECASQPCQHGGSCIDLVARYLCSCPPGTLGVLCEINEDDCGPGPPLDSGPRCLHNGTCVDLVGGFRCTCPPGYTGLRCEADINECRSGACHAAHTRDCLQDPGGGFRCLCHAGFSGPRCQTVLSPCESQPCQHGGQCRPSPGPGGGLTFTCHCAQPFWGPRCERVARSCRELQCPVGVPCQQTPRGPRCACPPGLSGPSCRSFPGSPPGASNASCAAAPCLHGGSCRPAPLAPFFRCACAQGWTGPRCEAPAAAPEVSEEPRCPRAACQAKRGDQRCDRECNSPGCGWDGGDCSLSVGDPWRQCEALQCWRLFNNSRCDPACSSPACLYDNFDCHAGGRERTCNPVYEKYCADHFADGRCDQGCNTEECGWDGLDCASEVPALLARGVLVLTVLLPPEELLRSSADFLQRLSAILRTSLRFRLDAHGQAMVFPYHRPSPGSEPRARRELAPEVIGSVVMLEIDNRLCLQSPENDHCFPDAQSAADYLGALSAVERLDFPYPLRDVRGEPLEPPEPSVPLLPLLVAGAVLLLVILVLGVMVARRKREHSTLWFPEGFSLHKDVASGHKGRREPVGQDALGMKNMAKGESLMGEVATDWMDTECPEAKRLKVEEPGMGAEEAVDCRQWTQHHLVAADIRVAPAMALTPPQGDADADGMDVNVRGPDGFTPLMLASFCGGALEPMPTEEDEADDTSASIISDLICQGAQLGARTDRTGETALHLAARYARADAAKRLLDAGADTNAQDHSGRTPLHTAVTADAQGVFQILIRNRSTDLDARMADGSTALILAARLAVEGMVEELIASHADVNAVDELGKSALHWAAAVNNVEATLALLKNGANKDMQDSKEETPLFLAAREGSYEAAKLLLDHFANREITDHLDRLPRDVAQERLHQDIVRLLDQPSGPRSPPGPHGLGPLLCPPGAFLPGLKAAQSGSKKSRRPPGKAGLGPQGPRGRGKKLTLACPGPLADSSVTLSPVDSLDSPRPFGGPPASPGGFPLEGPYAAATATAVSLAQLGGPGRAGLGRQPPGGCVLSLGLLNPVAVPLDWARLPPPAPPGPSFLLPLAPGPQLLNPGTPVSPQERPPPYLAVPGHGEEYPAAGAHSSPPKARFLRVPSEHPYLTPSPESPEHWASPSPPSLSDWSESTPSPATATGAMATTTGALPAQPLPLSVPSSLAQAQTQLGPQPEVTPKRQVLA
# Chain of Epidermal growth factor receptor (Homo sapiens) (P00533 whole entry, looked up): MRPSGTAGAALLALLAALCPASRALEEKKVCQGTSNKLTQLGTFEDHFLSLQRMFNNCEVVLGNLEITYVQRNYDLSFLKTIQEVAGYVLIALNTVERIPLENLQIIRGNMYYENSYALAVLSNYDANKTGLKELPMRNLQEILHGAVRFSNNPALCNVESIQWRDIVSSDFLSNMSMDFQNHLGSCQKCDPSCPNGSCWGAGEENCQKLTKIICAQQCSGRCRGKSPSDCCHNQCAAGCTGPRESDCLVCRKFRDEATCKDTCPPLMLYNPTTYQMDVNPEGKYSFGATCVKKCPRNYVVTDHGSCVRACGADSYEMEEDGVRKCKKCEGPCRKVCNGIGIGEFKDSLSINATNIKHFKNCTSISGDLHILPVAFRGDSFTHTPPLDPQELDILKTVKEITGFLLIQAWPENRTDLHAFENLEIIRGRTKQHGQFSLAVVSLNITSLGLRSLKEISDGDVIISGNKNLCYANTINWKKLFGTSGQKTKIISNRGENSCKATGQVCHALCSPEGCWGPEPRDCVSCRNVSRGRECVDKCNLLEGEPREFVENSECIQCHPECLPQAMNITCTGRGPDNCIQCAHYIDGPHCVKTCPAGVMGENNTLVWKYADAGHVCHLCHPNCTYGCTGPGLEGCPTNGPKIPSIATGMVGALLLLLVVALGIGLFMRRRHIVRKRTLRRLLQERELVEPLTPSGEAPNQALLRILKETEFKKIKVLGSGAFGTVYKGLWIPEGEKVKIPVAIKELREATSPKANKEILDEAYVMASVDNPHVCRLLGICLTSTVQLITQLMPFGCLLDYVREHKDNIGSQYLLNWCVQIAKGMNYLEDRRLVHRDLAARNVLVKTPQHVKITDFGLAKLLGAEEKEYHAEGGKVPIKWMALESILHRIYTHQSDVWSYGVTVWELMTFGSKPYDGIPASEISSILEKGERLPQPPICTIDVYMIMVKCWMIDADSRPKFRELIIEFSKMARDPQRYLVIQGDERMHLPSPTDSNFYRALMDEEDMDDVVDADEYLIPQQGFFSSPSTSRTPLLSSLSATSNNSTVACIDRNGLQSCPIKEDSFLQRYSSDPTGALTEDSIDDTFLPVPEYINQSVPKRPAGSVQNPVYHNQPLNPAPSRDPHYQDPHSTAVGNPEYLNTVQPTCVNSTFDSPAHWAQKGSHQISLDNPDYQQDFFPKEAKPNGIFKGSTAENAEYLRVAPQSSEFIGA
# Chain of Dickkopf-related protein 1 (Homo sapiens) (O94907 whole entry, looked up): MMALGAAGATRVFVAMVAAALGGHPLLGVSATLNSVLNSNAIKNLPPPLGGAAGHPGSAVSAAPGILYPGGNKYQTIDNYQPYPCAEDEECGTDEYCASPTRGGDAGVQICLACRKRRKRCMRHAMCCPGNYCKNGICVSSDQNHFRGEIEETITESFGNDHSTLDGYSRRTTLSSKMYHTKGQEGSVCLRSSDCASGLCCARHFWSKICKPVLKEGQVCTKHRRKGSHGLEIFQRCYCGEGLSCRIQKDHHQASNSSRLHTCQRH
# Chain of Torsin-1A-interacting protein 2 (Homo sapiens) (Q8NFQ8 whole entry, looked up): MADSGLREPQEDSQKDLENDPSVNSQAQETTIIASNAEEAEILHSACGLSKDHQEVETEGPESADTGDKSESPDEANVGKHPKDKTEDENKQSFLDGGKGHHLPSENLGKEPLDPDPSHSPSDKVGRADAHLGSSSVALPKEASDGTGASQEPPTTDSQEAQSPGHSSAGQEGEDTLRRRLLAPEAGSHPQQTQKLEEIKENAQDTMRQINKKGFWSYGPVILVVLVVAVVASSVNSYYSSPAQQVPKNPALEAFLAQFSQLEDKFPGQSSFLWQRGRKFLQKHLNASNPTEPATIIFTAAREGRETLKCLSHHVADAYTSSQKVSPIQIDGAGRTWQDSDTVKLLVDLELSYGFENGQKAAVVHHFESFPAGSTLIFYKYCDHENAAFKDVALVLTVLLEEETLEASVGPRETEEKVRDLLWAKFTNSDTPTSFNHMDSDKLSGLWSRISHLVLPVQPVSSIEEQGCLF
structure (smiles),measurement,setting,value
CCCCC=C[C@@H](NC(=O)c1ccc(C(=O)OC)cc1)c1ccccc1,composite z-score,[1],1.29
same,z-score,[2],-0.381 (inactive)
same,z-score,[3],-1.22 (inactive)
same,z-score,[4],0.771 (inactive)
same,composite z-score,[5],2.46
same,z-score,[6],-0.894 (inactive)
same,composite z-score,[7],0.145
same,composite z-score,[8],0.454
same,composite z-score,[9],1.02
same,composite z-score,[10],-0.0936
same,composite z-score,[11],0.741
same,composite z-score,[12],-0.095
same,composite z-score,[13],0.613
same,z-score,[14],-3.67 (inactive)
same,composite z-score,[15],0.335
same,composite z-score,[16],0.804
same,composite z-score,[17],0.239
same,composite z-score,[18],0.279
same,composite z-score,[19],0.393
same,composite z-score,[20],0.629
CCCNC(=O)[C@@]1(c2ccc([N+](=O)[O-])cc2)CC(=O)N(CC23CC4CC(CC(C4)C2)C3)[C@@H]1c1ccc(CO)cc1,composite z-score,[1],0.89
same,z-score,[2],-0.057 (inactive)
same,z-score,[3],-0.403 (inactive)
same,z-score,[4],4.67 (inactive)
same,composite z-score,[5],0.907
same,z-score,[6],0.156 (inactive)
same,composite z-score,[7],0.164
same,composite z-score,[8],0.701
same,composite z-score,[9],0.305
same,composite z-score,[10],0.105
same,composite z-score,[11],0.814
same,composite z-score,[12],0.644
same,composite z-score,[13],-0.0905
same,z-score,[14],0.228 (inactive)
same,composite z-score,[15],0.425
same,composite z-score,[16],0.108
same,composite z-score,[17],0.533
same,composite z-score,[18],1.34
same,composite z-score,[19],0.138
same,composite z-score,[20],-0.247
CCCCCCc1nc(CCCc2cc3c(c(CCCCCC)n2)[Si](C(C)C)(C(C)C)OC3)cc2c1[Si](C(C)C)(C(C)C)OC2,composite z-score,[1],-0.41
same,z-score,[2],-0.506 (inactive)
same,z-score,[3],-2.38 (inactive)
same,z-score,[4],0.256 (inactive)
same,composite z-score,[5],-0.134
same,z-score,[6],-0.3 (inactive)
same,composite z-score,[7],-0.208
same,composite z-score,[8],0.257
same,composite z-score,[9],-0.58
same,composite z-score,[10],-0.287
same,composite z-score,[11],-0.432
same,composite z-score,[12],-0.33
same,composite z-score,[13],-0.138
same,z-score,[14],0.775 (inactive)
same,composite z-score,[15],-0.408
same,composite z-score,[16],-0.242
same,composite z-score,[17],-0.0687
same,composite z-score,[18],-0.176
same,composite z-score,[19],0.279
same,composite z-score,[20],1.49
CC(C)CNC(=O)[C@@]1(c2ccc([N+](=O)[O-])cc2)CC(=O)N(CC23CC4CC(CC(C4)C2)C3)[C@@H]1c1ccc(CO)cc1I,composite z-score,[1],1.54
same,z-score,[2],0.951 (inactive)
same,z-score,[3],0.864 (inactive)
same,z-score,[4],3.26 (inactive)
same,composite z-score,[5],3.06
same,z-score,[6],-0.569 (inactive)
same,composite z-score,[7],-0.0144
same,composite z-score,[8],1.3
same,composite z-score,[9],1.09
same,composite z-score,[10],-0.0088
same,composite z-score,[11],1.13
same,composite z-score,[12],0.109
same,composite z-score,[13],0.0793
same,z-score,[14],-0.125 (inactive)
same,composite z-score,[15],1.04
same,composite z-score,[16],1.3
same,composite z-score,[17],0.578
same,composite z-score,[18],1.08
same,composite z-score,[19],0.808
same,composite z-score,[20],0.383
